# Screening data from PubChem.
# Mot1-301 SUMO: inhibitors of SUMOylation pathway: yeast Mot1-301 growth rescue; S. cerevisiae Mot1-301 growth rescue, ATP luminescence, 38.5C; percent above DMSO median, 100 means doubled; growth rescue, % at 18.8 µM; 320,000 tested, 1% active;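 active = every valid replicate shows activation above 250% relative to neutral control wells; inactive = the rest, any valid replicate at or below 250%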;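 note: OY570 slx delta 5 strain wells were the positive control but not used for scaling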
# MEKK3 PB1 HTS: modulators (inhibitors or enhancers) of MEK5 binding to human MEKK3 PB1 domain; Q99759; bead-based flow cytometry, Alexa488-MEK5 binding to MEKK3; actives lie on both sides; 0 = blocked by unlabeled MEK5, 100 = vehicle; binding response (% of control), % at 10 µM; 290,000 tested, 1.4% active; AID 1529;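 active = binding response more than 3 SD above or below the average of its plate-row segment, actives on both sides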;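 note: Alexa488 bead fluorescence after subtracting the streptavidin-only scavenger bead signal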
# Target sequence (Q99759 whole entry, looked up, the tested form may be a part): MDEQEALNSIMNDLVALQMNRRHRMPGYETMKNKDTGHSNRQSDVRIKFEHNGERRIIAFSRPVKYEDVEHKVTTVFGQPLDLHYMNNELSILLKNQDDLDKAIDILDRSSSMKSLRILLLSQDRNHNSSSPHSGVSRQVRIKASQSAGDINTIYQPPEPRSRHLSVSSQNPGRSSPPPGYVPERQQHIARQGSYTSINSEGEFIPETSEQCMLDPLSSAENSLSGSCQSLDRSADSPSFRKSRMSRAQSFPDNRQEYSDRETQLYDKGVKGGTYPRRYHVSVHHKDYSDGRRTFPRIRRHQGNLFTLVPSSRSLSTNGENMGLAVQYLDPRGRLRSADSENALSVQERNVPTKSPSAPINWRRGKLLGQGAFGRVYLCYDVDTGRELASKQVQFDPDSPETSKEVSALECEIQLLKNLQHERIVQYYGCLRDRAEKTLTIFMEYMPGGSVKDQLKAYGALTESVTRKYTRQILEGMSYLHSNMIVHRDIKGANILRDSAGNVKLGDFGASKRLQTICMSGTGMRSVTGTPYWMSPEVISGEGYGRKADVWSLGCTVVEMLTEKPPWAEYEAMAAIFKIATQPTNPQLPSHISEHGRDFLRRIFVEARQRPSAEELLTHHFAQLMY
# MEKK2wt PB1 HTS: raises or lowers MEK5 binding to wildtype human MEKK2 PB1 domain; 290,000 tested, 1.1% active; Q9Y2U5; bead flow cytometry, Alexa488-MEK5 binding to MEKK2 WT; actives lie on both sides; binding response (% of control), % at 10 µM; AID 1531; in the data active = binding response below about 67% or above about 130%
# MEKK2 mut-MEK5: signal of MEK5 binding to mutant human MEKK2 PB1 domain; AID 1530; percent response, % at 10 µM; 290,000 tested, 0.35% active; bead flow cytometry, Alexa488-MEK5 binding to MEKK2 mutant; in the data active = percent response above about 24%, passing the limit was not always enough
# CHT PAM: allosteric activators of human choline transporter CHT. Q9GZV3. CHT-expressing cells, membrane potential dye, choline EC20; stronger effect = higher value; LV-AA mutant CHT in HEK293 cells. B-score at 10 µM. 310,000 tested, 0.49% active;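 active = initial fluorescence not abnormally high and integrated response B-score, plate-corrected, over 3 SD above library mean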
# CHT inh: inhibitors of human choline transporter CHT. Q9GZV3. AID 488975. B-score at 10 µM. CHT-expressing cells, membrane potential dye, choline response; stronger effect = lower value. 310,000 tested, 0.86% active;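 active = B-score over 3 SD under the library average, and starting fluorescence ratio not unusually high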;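 note: choline stimulus applied at its EC90 after an EC20 pre-addition; B-score computed on integrated fluorescence ratio after choline addition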
# Yeast Mot1 SUMO: yeast SUMO pathway inhibition in dose response. AID 493004. S. cerevisiae Mot1-301 galactose growth, ATP luminescence, 24 h; -100 = growth of slx-deleted rescue strain. 2,300 tested, under 10 active. shares compounds with Mot1-301 SUMO. growth activity, percent, % at 42 µM;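 active = Signal drops as the depositor expects, and the fitted half-maximal dose is no more than ten times the top valid tested dose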;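 note: more negative values mean stronger growth rescue toward the control strain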
# Starred values were filed as active, the others as inactive; i = inactive; x = not tested or not shown; + = active, no number. Sampled rows, rich in hits. Any-hit rate of the full collection: about 4.1%.
SMILES,Mot1-301 SUMO,MEKK3 PB1 HTS,MEKK2wt PB1 HTS,MEKK2 mut-MEK5,CHT PAM,CHT inh,Yeast Mot1 SUMO
CCCCCCCC(=O)NNC(=O)Cc1ccccc1,9,102,102,1,i,i,x
COc1ccccc1C(=O)NCCC(=O)OCC(=O)Nc1ccc(S(N)(=O)=O)cc1,4,x,x,x,x,x,x
Cc1noc(C)c1S(=O)(=O)N(CC(=O)NC1CCC(C)CC1)c1ccc(C(C)C)cc1 (stereo not drawn),-1,98,94,3,i,i,x
COC(=O)CCC(=O)OC1(C)C(=O)C=C2C=C(C3CC3)N(CCCOC(C)C)C=C2C1=O (stereo not drawn),-1,86,95,1,i,i,x
COc1ccc(-c2cc(C(F)(F)F)n3ncc(C(=O)O)c3n2)cc1OC,367*,100,114,16,i,i,0
COc1ccc(-c2csc(Nc3cc(C)ccn3)n2)cc1C,515*,100,106,3,i,i,0
O=C(COC(=O)c1cccc(Br)c1)Nc1ccc2[nH]c(=O)[nH]c2c1,510*,x,x,x,i,i,0
O=c1c2cn(Cc3ccc(F)cc3)c3ccccc3c-2nn1Cc1ccc(F)cc1,x,99,98,-1,x,x,x
COc1ccc(NS(=O)(=O)c2cc(N)ccc2N2CCOCC2)cc1,1,97,96,1,i,i,x
CC(=O)Nc1ccc(NC(=O)CCn2c(=O)oc3ccccc32)cc1,-13,103,102,-1,i,i,x
COc1ccc(C2C(C(=O)Nc3cc(OC)c(OC)c(OC)c3)c3ccccc3C(=O)N2C)cc1 (stereo not drawn),465*,61,63,-16,i,i,0
CC(C)c1ccc(CNC(=O)C(=O)NCCCn2ccnc2)cc1,-6,107,94,-10,i,i,x
NC(=O)NC(=O)CSc1nc(C2CCCCC2)n(-c2ccccc2)n1,685*,101,100,-1,i,i,0
CCOC(=O)c1ccc(OC(=O)CCCCCN=C(N)N)cc1,7,98,101,-1,i,i,x
O=[N+]([O-])c1ccc(/C=N/NC2=NS(=O)(=O)c3ccccc32)cc1,-4,101,96,-2,i,i,x
O=C(NNC(=O)C1CC=CCC1)c1ccccc1O (stereo not drawn),3,105,105,15,i,i,x
C=CCN(C(=O)c1csnn1)C(C(=O)NCc1ccc(F)cc1)c1sccc1C (stereo not drawn),-5,100,102,4,i,i,x
c1ccc(CNc2ccc3ccccc3n2)nc1,365*,102,99,2,i,i,-2
COc1cccc(CN2CCN(Cc3cccc(Oc4ccccc4)c3)CC2)c1OC,1,105,114,8,i,i,x
O=C(NCC1CCCO1)C(=O)N/N=C/c1ccc(OCc2ccccc2Cl)cc1 (stereo not drawn),6,x,x,x,i,i,x
COc1ccc(CNS(=O)(=O)c2ccc3c(c2)CCN3C(=O)C2CCC2)cc1,412*,100,100,1,i,i,0
CCOC(=O)C1CCN(C(=O)COc2ccc(Br)cc2Br)CC1,-2,105,101,2,i,i,x
Cc1cc(C)cc(C(=O)Oc2cc(C)[nH]c(=O)c2[N+](=O)[O-])c1,366*,101,102,8,i,i,0
O=c1oc2ccccc2cc1-c1nc2ccccc2o1,-5,78,89,-8,i,i,x
COCCCNC(=O)COc1ccc(S(=O)(=O)Nc2ccccc2)cc1,-11,107,105,8,i,i,x
SMILES,Mot1-301 SUMO,MEKK3 PB1 HTS,MEKK2wt PB1 HTS,MEKK2 mut-MEK5,CHT PAM,CHT inh,Yeast Mot1 SUMO
Cc1ccc(SCCC(=O)Nc2ccc(OCc3ccccc3)cc2)cc1,968*,96,93,-2,i,i,0
NS(=O)(=O)c1cccc(NC(=O)CSc2nnnn2-c2ccccc2)c1,375*,112,113,16,i,i,0
CC(NC(=O)Cc1cccc(C(F)(F)F)c1)c1ccc(F)cc1 (stereo not drawn),x,95,93,-2,i,i,x
CC(C)C1Oc2ccccc2N(CC(=O)N2CCOCC2)C1=O (stereo not drawn),18,99,93,1,i,i,x
O=C(Nc1ccc2c(c1)CCC2)c1ncoc1-c1ccccc1F,x,104,100,-3,x,x,x
NC(=O)CC(NC(=O)Cc1cccc2ccccc12)c1ccc(NCCCN2CCCC2=O)c([N+](=O)[O-])c1 (stereo not drawn),+,98,102,-5,i,i,0
COc1ccc(C(=O)CSc2nnc(CNC(=O)c3ccccc3)n2C)cc1,397*,97,96,-3,i,i,1
Cc1ccccc1-c1nc2ccc(Cl)cc2c(=O)n1O,613*,97,97,-2,i,i,-1
Cc1ccccc1NC(=S)N1CCCC(c2nc3ccccc3[nH]2)C1 (stereo not drawn),-3,87,98,-3,i,i,x
CSc1ncccc1C(=O)OCC(=O)NC(C)C,-2,101,100,2,i,i,x
CCOc1ccc(-c2c(C(=O)N/N=C/c3ccsc3)nnn2-c2nonc2N)cc1,-12,99,97,3,i,i,x
O=C(O)CCC(=O)N1CCN(c2ncccc2C(F)(F)F)CC1,-13,106,108,3,i,i,x
CCOC(=O)c1cnc2c(OC)cccc2c1N1CCN(c2ccc(OC)cc2)CC1,1,103,107,4,i,i,x
O=C(OCC#CCSc1nnc(-c2ccccc2)o1)c1cc2ccccc2o1,582*,108,110,6,i,i,0
CCOC(=O)c1sc2ncnc(N3CCN(c4ccc(OC)cc4)CC3)c2c1C,623*,94,92,-3,i,i,1
Cc1ccc(NC(=O)COC(=O)C2CC3CCCC(C2)C3=O)c([N+](=O)[O-])c1 (stereo not drawn),-6,x,x,x,x,x,x
O=C(CCCc1nc(-c2ccc(Cl)cc2)no1)NC1CCCCC1,861*,102,102,-2,i,i,1
O=C(Nn1c(-c2ccncc2)nc2ccccc2c1=O)c1ccc([N+](=O)[O-])cc1Cl,11,100,98,-2,i,i,x
c1ccc2[nH]c(CSc3nccs3)nc2c1,371*,99,102,2,i,i,0
CCCCn1c(N)c(N(Cc2ccccc2OC)C(=O)c2c(CC)noc2C)c(=O)[nH]c1=O,395*,97,106,4,i,i,1
O=C(O)/C=C\C(=O)NC1CCCCC1,509*,103,105,1,i,i,1
